Unmarked numbers belong to inactive results. Active and inactive are the calls of the source. Cut-off read from the data, not from the text of the source: active = inhibition above about 42%; inactive = the rest.

The term inhibition denotes the drop in the measured response relative to a control, in per cent.

In this test the target is Nuclear receptor subfamily 5 group A member 2 (Homo sapiens) (UniProt O00482). Put plainly: NR5A2 activity suppression in reporter cells – cell-based, luminescence, confirmation (AID 651613).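 Note: HEK293T cells co-transfected with LRH-1 and StAR promoter luciferase reporter; 0% = vehicle wells and 100% = parental cells lacking receptor.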 The note with it: cell-based LRH-1 luciferase reporter, inverse agonism; at 3.6 µM; hits give high values.
Sequence of Nuclear receptor subfamily 5 group A member 2 (Homo sapiens) (O00482 whole entry, looked up): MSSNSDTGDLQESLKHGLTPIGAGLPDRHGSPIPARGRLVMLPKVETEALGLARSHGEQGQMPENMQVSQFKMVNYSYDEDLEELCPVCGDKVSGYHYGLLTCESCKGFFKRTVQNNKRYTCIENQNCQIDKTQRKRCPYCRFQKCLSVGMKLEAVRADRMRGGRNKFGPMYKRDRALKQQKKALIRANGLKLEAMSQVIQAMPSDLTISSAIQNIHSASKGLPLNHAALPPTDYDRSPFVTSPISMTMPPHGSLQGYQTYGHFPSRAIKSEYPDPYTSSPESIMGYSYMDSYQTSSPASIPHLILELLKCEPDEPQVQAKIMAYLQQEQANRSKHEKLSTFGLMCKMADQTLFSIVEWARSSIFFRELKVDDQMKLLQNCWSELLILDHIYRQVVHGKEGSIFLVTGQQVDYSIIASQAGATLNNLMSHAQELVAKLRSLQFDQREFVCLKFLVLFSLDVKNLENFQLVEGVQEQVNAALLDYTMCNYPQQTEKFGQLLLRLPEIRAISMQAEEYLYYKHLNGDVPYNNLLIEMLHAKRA
Consider `O=C(CCl)Nc1cc2[nH]c(=O)[nH]c2cc1Br`, for which the inhibition is 78.6% (active).

For `Cc1cccc(/C=C(\c2nc3ccccc3[nH]2)S(=O)(=O)c2ccccc2)c1`, the inhibition is 35.1%.

Regarding `CN(C)CCC(=O)N1C/C(=C/c2ccccc2)C(=O)/C(=C\c2ccccc2)C1`, the inhibition is 84% (active).

For `C=CC(=O)N1C/C(=C/c2ccc(Cl)cc2)C(=O)/C(=C\c2ccc(Cl)cc2)C1`, the inhibition was 84.7% (active).

As for `CCN(Cc1ccc(OC)c(F)c1)C(=O)CCl`, the inhibition was 78.7% (active).

With `CC(C)(C)c1ccc(Oc2ccc(NC(=O)C3CC=CCC3C(=O)O)cc2)cc1` (stereo not given), the inhibition is 6.39%.

With `COc1ccc(CCNc2ncnc3sc(C)cc23)cc1OC`, the inhibition was 90.1% (active).

For the compound `CCCCCc1c(CC)ncn1CCc1ccccc1OC`, the inhibition was 23.2%.

For `Cc1ccc(NC(=O)C2=C(c3ccccc3)S(=O)(=O)CCS2(=O)=O)cc1`, the inhibition was -4.23%.

Turning to `O=C(CCl)N1CCN(S(=O)(=O)Cc2ccccc2)CC1`, the inhibition is 52.9% (active).

Turning to `COc1ccc(OC)c(N(CCN2C(=O)c3ccccc3C2=O)C(=O)CCl)c1`, the inhibition was 30.5%.

Turning to `CC(=O)c1c(C)[nH]c(C(=O)COc2cc(C)ccc2C(C)C)c1C`, the inhibition was 53.5% (active).

Consider `COc1ccc(/C=C/c2nc3ccccc3c(=O)o2)cc1`, for which the inhibition is -49.3%.

As to `O=C(NCCOc1cccnc1)c1ccc(OC2CCN(Cc3ccccn3)CC2)cc1`, the inhibition was 105% (active).

On to `CC1C/C(=C/c2ccncc2)C(=O)/C(=C/c2ccncc2)C1` (stereo not given), for which the inhibition was 73.6% (active).

For `Cc1ccc(C(=O)Sc2cccccc2=O)cc1`, the inhibition was 107% (active).

As to `Cc1ccc(-c2nc(NC(=O)c3nn(C)cc3[N+](=O)[O-])sc2C)cc1`, the inhibition was 21.2%.

`O=C(CCCc1ccccc1)c1ccc2c(c1)OCCO2`: the inhibition was 7.99%.

Turning to `O=C(CSc1ncccc1C(=O)O)Nc1ccc2c(c1)OCCO2`, the inhibition is 11.1%.

Consider `Cc1nnsc1C(=O)NC1CCCc2c1cnn2-c1ccc(C(C)(C)C)cc1` (stereo not given), for which the inhibition was 50.7% (active).

For `Cc1scc(C(=O)N/N=C/c2ccc([N+](=O)[O-])o2)c1C`, the inhibition was 76.3% (active).

`CCOc1ccc(-c2cc(CCCC(=O)Nc3cccc(OC)c3)no2)cc1`: the inhibition is 40.9%.

As for `O=C1/C(=C\c2ccccc2)CN(C(=O)CCN2CCCCC2)C/C1=C/c1ccccc1`, the inhibition was 84.7% (active).

As to `CC(=O)NC(c1cccc([N+](=O)[O-])c1)c1ccc2cccnc2c1O` (stereo not given), the inhibition is 100% (active).

With `COc1cccc(C2=CC(=O)CC(C)(C)C2)n1`, the inhibition is 61.3% (active).

Regarding `CCCCCCCCCC[n+]1cccc2c3ccccc3ccc21`, the inhibition is 110% (active).

For the compound `Cc1ccnc2c1ccc1cccnc12`, the inhibition was 108% (active).

For `CC(C)(C)C(=O)Nc1cc2nn(-c3ccccc3)nc2cc1Cl`, the inhibition was 19.3%.

In the case of `O=C(NCCc1c[nH]c2ccccc12)c1ccc([N+](=O)[O-])o1`, the inhibition is 62.6% (active).

As for `N#Cc1cccc(C=C(C(=O)c2ccccc2)c2ccccc2)c1`, the inhibition was 28.9%.

For `CC1C/C(=C\c2cccnc2)C(=O)/C(=C/c2cccnc2)C1` (stereo not given), the inhibition is 100% (active).

As for `O=C(CCl)N(c1ccccc1)c1c[nH]c2ccccc12`, the inhibition was 55.8% (active).

Regarding `Cc1cc(C)c(C#N)c(Sc2nc(C)c([N+](=O)[O-])c(C)c2C#N)n1`, the inhibition is 10.9%.

Consider `O=C1C=CC2(C=C1)O[C@H](Cc1ccccc1)[C@@H](Cc1ccccc1)O2`, for which the inhibition was 83.4% (active).

With `C=CC(=O)N1C/C(=C/c2ccccc2)C(=O)/C(=C\c2ccccc2)C1`, the inhibition was 71.8% (active).

With `COc1ccc(NS(=O)(=O)c2ccc3c(c2)OCCO3)cc1OC`, the inhibition was 69.7% (active).

Regarding `COc1ccc(NC(=O)/C(Cl)=C(/Cl)S(=O)Cc2ccccc2)cn1` (stereo not given), the inhibition is 87.8% (active).

With `c1ccc2c(c1)CCN(c1ncnc3c1[nH]c1ccccc13)C2`, the inhibition was 68.5% (active).

For `CC1CCC/C=C/C(=O)c2c(O)cc(O)cc2CC(=O)O1` (stereo not given), the inhibition is 35.8%.

`Cn1cnc([N+](=O)[O-])c1Oc1ccc2ccccc2c1`: the inhibition was 55.3% (active).

For the origin of these results see PubChem BioAssay.
